Here are results for 8 sequences from article PMC11006913.

Assay in all cases: PBM; 200 nM protein, PBS
Settings in all cases: dsDNA, one strand shown

In assay [1] the target is HOXC10 (Homo sapiens, UniProt Q9NYD6 254-340).
In assay [2] the target is ALX3 (Homo sapiens, UniProt O95076 139-225, N203Q).
In assay [3] the target is HOXC10 (Homo sapiens, UniProt Q9NYD6 254-340, K271E).
The target in assay [4] is ALX3 (Homo sapiens, UniProt O95076 139-225).
Assay [5] concerns the target ALX3 (Homo sapiens, UniProt O95076 139-225, L168Q).
Assay [6] concerns the target ALX3 (Homo sapiens, UniProt O95076 139-225, L168V).
Assay [7] has as its target ALX3 (Homo sapiens, UniProt O95076 139-225, N203S).
Assay [8] has as its target HOXD13 (Homo sapiens, UniProt P35453 263-343, T313R).
The target of assay [9] is HOXD13 (Homo sapiens, UniProt P35453 263-343).
Sequence of HOXD13 (Homo sapiens, UniProt P35453 263-343) (P35453 263-343): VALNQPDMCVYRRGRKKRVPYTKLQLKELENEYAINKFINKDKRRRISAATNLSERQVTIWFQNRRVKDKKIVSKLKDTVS
In assay [10] the target is HOXB6 (Homo sapiens, UniProt P17509 132-218, K202E).
Sequence of HOXB6 (Homo sapiens, UniProt P17509 132-218, K202E) (P17509 132-218 K202E): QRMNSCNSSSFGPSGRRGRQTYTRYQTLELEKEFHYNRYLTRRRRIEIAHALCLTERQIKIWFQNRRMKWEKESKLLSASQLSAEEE
For assay [11], the target named is PROP1 (Homo sapiens, UniProt O75360 56-141).
Sequence of PROP1 (Homo sapiens, UniProt O75360 56-141) (O75360 56-141): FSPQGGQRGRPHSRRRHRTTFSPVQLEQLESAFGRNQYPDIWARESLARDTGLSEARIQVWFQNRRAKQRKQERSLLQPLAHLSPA
Assay [12] deals with PROP1 (Homo sapiens, UniProt O75360 56-141, R99H).
Sequence of PROP1 (Homo sapiens, UniProt O75360 56-141, R99H) (O75360 56-141 R99H): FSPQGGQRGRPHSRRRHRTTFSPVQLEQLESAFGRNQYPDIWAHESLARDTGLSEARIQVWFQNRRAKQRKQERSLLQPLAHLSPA
The target in assay [13] is PROP1 (Homo sapiens, UniProt O75360 56-141, F88S).
Sequence of PROP1 (Homo sapiens, UniProt O75360 56-141, F88S) (O75360 56-141 F88S): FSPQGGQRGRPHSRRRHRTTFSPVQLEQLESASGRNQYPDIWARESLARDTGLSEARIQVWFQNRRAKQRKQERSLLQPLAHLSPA
Assay [14] has as its target HOXB6 (Homo sapiens, UniProt P17509 132-218).
Assay [15] concerns the target T1, PAX4 (Homo sapiens, UniProt O43316 9-242, R200K).
T1 sequence: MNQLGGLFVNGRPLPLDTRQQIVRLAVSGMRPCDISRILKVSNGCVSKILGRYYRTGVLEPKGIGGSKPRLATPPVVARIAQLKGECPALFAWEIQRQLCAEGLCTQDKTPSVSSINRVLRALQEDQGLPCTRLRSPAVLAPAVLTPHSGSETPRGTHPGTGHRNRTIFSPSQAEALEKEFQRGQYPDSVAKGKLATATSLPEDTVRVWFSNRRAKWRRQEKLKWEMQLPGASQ

Assay [16] has as its target T2, PAX4 (Homo sapiens, UniProt O43316 9-242).
T2 sequence: T1 sequence with K192R

Assay [17] addresses T3, PAX4 (Homo sapiens, UniProt O43316 9-242, R200Q).
T3 sequence: T1 sequence with K192Q

The target in assay [18] is T4, PAX4 (Homo sapiens, UniProt O43316 9-242, F177V).
T4 sequence: T1 sequence with F169V, K192R

Assay [19] has as its target T5, PAX4 (Homo sapiens, UniProt O43316 9-242, F177Y).
T5 sequence: T1 sequence with F169Y, K192R

For assay [20], the target named is T6, PAX4 (Homo sapiens, UniProt O43316 9-242, R227W).
T6 sequence: T1 sequence with K192R, R219W

The target of assay [21] is PRRX1 (Homo sapiens, UniProt P54821 80-166, F113S).
Sequence of PRRX1 (Homo sapiens, UniProt P54821 80-166, F113S) (P54821 80-166 F113S): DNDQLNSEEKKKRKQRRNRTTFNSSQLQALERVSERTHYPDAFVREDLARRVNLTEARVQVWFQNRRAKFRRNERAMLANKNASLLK
Assay [22] addresses HOXD13 (Homo sapiens, UniProt P35453 263-343, T313A).
Assay [23] concerns the target PRRX1 (Homo sapiens, UniProt P54821 80-166).
Assay [24] deals with T7, NKX2-6 (Homo sapiens, UniProt A6NCS4 118-204, R150C).
T7 sequence: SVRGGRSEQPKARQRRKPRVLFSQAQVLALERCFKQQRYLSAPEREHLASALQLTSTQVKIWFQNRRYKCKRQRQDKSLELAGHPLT

Assay [25] has as its target ALX1 (Homo sapiens, UniProt Q15699 118-204, L144V).
In assay [26] the target is ALX1 (Homo sapiens, UniProt Q15699 118-204, L144R).
Sequence of ALX1 (Homo sapiens, UniProt Q15699 118-204, L144R) (Q15699 118-204 L144R): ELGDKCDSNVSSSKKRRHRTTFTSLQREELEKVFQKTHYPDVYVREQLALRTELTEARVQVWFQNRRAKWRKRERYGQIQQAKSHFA
Assay [27] deals with ALX1 (Homo sapiens, UniProt Q15699 118-204).
Sequence of ALX1 (Homo sapiens, UniProt Q15699 118-204) (Q15699 118-204): as the sequence (Q15699 118-204 L144R) above, with R27L counted along it
Assay [28] has as its target HOXA2 (Homo sapiens, UniProt O43364 129-215, R185T).
The target of assay [29] is HOXA2 (Homo sapiens, UniProt O43364 129-215, R185K).
Sequence of HOXA2 (Homo sapiens, UniProt O43364 129-215, R185K) (O43364 129-215 R185K): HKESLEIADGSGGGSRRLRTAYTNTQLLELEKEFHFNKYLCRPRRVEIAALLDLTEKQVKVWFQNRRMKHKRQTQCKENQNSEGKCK
Assay [30] addresses HOXA2 (Homo sapiens, UniProt O43364 129-215, Y150S).
Assay [31] addresses HOXA2 (Homo sapiens, UniProt O43364 129-215).

Where a chain is given by its changes, count along the chain named.

Sequence of HOXD13 (Homo sapiens, UniProt P35453 263-343, T313R) (P35453 263-343 T313R): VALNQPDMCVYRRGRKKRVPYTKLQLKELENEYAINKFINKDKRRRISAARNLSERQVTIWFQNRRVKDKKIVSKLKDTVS
Sequence of HOXC10 (Homo sapiens, UniProt Q9NYD6 254-340) (Q9NYD6 254-340): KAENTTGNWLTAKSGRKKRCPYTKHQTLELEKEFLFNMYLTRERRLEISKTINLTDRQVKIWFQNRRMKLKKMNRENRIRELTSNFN
Sequence of HOXC10 (Homo sapiens, UniProt Q9NYD6 254-340, K271E) (Q9NYD6 254-340 K271E): as the sequence (Q9NYD6 254-340) above, with K18E counted along it
Sequence of HOXD13 (Homo sapiens, UniProt P35453 263-343, T313A) (P35453 263-343 T313A): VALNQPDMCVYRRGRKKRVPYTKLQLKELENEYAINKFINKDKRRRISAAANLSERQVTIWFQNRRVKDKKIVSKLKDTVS
Sequence of ALX3 (Homo sapiens, UniProt O95076 139-225) (O95076 139-225): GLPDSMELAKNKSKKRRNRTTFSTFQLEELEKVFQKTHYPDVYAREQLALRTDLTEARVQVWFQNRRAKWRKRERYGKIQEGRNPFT
Sequence of HOXA2 (Homo sapiens, UniProt O43364 129-215, Y150S) (O43364 129-215 Y150S): as the sequence (O43364 129-215 R185K) above, with Y22S, K57R counted along it
Sequence of ALX3 (Homo sapiens, UniProt O95076 139-225, N203S) (O95076 139-225 N203S): as the sequence (O95076 139-225) above, with N65S counted along it
Sequence of ALX3 (Homo sapiens, UniProt O95076 139-225, L168Q) (O95076 139-225 L168Q): as the sequence (O95076 139-225) above, with L30Q counted along it
Sequence of ALX1 (Homo sapiens, UniProt Q15699 118-204, L144V) (Q15699 118-204 L144V): as the sequence (Q15699 118-204 L144R) above, with R27V counted along it
Sequence of HOXB6 (Homo sapiens, UniProt P17509 132-218) (P17509 132-218): as the sequence (P17509 132-218 K202E) above, with E71K counted along it
Sequence of ALX3 (Homo sapiens, UniProt O95076 139-225, L168V) (O95076 139-225 L168V): as the sequence (O95076 139-225) above, with L30V counted along it
Sequence of ALX3 (Homo sapiens, UniProt O95076 139-225, N203Q) (O95076 139-225 N203Q): as the sequence (O95076 139-225) above, with N65Q counted along it
Sequence of PRRX1 (Homo sapiens, UniProt P54821 80-166) (P54821 80-166): as the sequence (P54821 80-166 F113S) above, with S34F counted along it
Sequence of HOXA2 (Homo sapiens, UniProt O43364 129-215) (O43364 129-215): as the sequence (O43364 129-215 R185K) above, with K57R counted along it
Sequence of HOXA2 (Homo sapiens, UniProt O43364 129-215, R185T) (O43364 129-215 R185T): as the sequence (O43364 129-215 R185K) above, with K57T counted along it

Regarding CCTGGGAC, the binding signal is 9.91 upbm affinity estimate (log intensity, higher = more binding, comparable within an allelic series) in assay [1]; 7.73 upbm affinity estimate (log intensity, higher = more binding, comparable within an allelic series) in assay [2]; 9.99 upbm affinity estimate (log intensity, higher = more binding, comparable within an allelic series) in [3]; 7.73 upbm affinity estimate (log intensity, higher = more binding, comparable within an allelic series) in assay [4]; 7.73 upbm affinity estimate (log intensity, higher = more binding, comparable within an allelic series) in [5]; 7.7 upbm affinity estimate (log intensity, higher = more binding, comparable within an allelic series) in assay [6]. Besides, the binding signal in assay [7] is 7.68 upbm affinity estimate (log intensity, higher = more binding, comparable within an allelic series).
With CAATATGG, the binding signal is 10.7 upbm affinity estimate (log intensity, higher = more binding, comparable within an allelic series) in assay [1]; 10 upbm affinity estimate (log intensity, higher = more binding, comparable within an allelic series) in assay [8]; 10.5 upbm affinity estimate (log intensity, higher = more binding, comparable within an allelic series) in assay [9].
In the case of GGGGGGAA, the binding signal in assay [1] was 10 upbm affinity estimate (log intensity, higher = more binding, comparable within an allelic series); in assay [10], 9 upbm affinity estimate (log intensity, higher = more binding, comparable within an allelic series); in [3] it was 9.95 upbm affinity estimate (log intensity, higher = more binding, comparable within an allelic series); in [11], 6.74 upbm affinity estimate (log intensity, higher = more binding, comparable within an allelic series); in assay [12], 6.57 upbm affinity estimate (log intensity, higher = more binding, comparable within an allelic series); in assay [13], 6.2 upbm affinity estimate (log intensity, higher = more binding, comparable within an allelic series). Moreover, the binding signal in assay [14] is 9.07 upbm affinity estimate (log intensity, higher = more binding, comparable within an allelic series).
As for CCCCACCG, the binding signal in assay [1] was 10.2 upbm affinity estimate (log intensity, higher = more binding, comparable within an allelic series); in assay [15], 9.41 upbm affinity estimate (log intensity, higher = more binding, comparable within an allelic series); in assay [16], 9.56 upbm affinity estimate (log intensity, higher = more binding, comparable within an allelic series); in [17], 9.46 upbm affinity estimate (log intensity, higher = more binding, comparable within an allelic series); in assay [18], 9.14 upbm affinity estimate (log intensity, higher = more binding, comparable within an allelic series); in assay [3], 10.1 upbm affinity estimate (log intensity, higher = more binding, comparable within an allelic series). Besides, the binding signal in [19] was 9.27 upbm affinity estimate (log intensity, higher = more binding, comparable within an allelic series); in [20], 9.33 upbm affinity estimate (log intensity, higher = more binding, comparable within an allelic series).
CTTTATGA: the binding signal in [1] was 12.2 upbm affinity estimate (log intensity, higher = more binding, comparable within an allelic series); in assay [21], 10 upbm affinity estimate (log intensity, higher = more binding, comparable within an allelic series); in assay [8] it was 10.5 upbm affinity estimate (log intensity, higher = more binding, comparable within an allelic series); in assay [9] it was 11.8 upbm affinity estimate (log intensity, higher = more binding, comparable within an allelic series); in assay [3] it was 11.6 upbm affinity estimate (log intensity, higher = more binding, comparable within an allelic series); in assay [22], 11.5 upbm affinity estimate (log intensity, higher = more binding, comparable within an allelic series). Further, in [23], the binding signal is 11.2 upbm affinity estimate (log intensity, higher = more binding, comparable within an allelic series).
As to ACCGGGCT, the binding signal in assay [1] is 10.1 upbm affinity estimate (log intensity, higher = more binding, comparable within an allelic series); in assay [24], 9.65 upbm affinity estimate (log intensity, higher = more binding, comparable within an allelic series); in assay [3], 10.1 upbm affinity estimate (log intensity, higher = more binding, comparable within an allelic series).
In the case of ATTTATAG, the binding signal in [1] was 12.2 upbm affinity estimate (log intensity, higher = more binding, comparable within an allelic series); in [25], 8.9 upbm affinity estimate (log intensity, higher = more binding, comparable within an allelic series); in assay [8] it was 11.1 upbm affinity estimate (log intensity, higher = more binding, comparable within an allelic series); in assay [26], 9.04 upbm affinity estimate (log intensity, higher = more binding, comparable within an allelic series); in [9], 12.1 upbm affinity estimate (log intensity, higher = more binding, comparable within an allelic series); in assay [3] it was 11.4 upbm affinity estimate (log intensity, higher = more binding, comparable within an allelic series). Besides, the binding signal in [22] was 11.9 upbm affinity estimate (log intensity, higher = more binding, comparable within an allelic series); in [27] it was 9.11 upbm affinity estimate (log intensity, higher = more binding, comparable within an allelic series).
Consider CGCCCCCC, for which the binding signal is 9.91 upbm affinity estimate (log intensity, higher = more binding, comparable within an allelic series) in [1]; 6.85 upbm affinity estimate (log intensity, higher = more binding, comparable within an allelic series) in [28]; 9.91 upbm affinity estimate (log intensity, higher = more binding, comparable within an allelic series) in assay [29]; 9.87 upbm affinity estimate (log intensity, higher = more binding, comparable within an allelic series) in assay [3]; 10.3 upbm affinity estimate (log intensity, higher = more binding, comparable within an allelic series) in assay [30]; 6.92 upbm affinity estimate (log intensity, higher = more binding, comparable within an allelic series) in [31].
